The values that follow come from PubChem BioAssay (Tox21).

Values joined by “and” are separate entries in the source; they are usually repeats but may differ in a detail not shown here. Equal entries are not always repeated. Results filed as inconclusive are left out. Where a structure was tested more than once in an assay, its records may differ in their call. Active and inactive are the calls of the source. Unless noted, the call rests on the fitted dose curve; in most records, active means well fitted curve in the direction sought with a large enough effect in the repeat runs; inconclusive means weak or mixed curves; inactive means no such curve, though single readings can be large; an effect the other way counts as inactive or inconclusive.

The nature of test [1]: qHTS assay to identify small molecule phospholipidosis (PLD) inducers (AID 1259344; active means well fitted curve in the direction sought with a large enough effect; an effect the other way counts as inactive or inconclusive; further: potency means the concentration at half of the fitted maximal effect). In outline:
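Fluorescent phospholipid staining (LipidTOX Red) measured by automated microscopy in fixed HepG2 cells after 24 h treatment; nuclei counterstained with Hoechst 33342; amiodarone as reference inducer.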

A short description of test [2]: qHTS assay to identify small molecule HDAC inhibitors (AID 1259364). Further: top concentration of the series differs between compounds; nearly all actives have a fitted effect of over 45% in size. In outline:
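Wild-type HCT-116 cells were plated overnight, exposed to compounds for 2 h at 37 °C, then given HDAC-Glo class I/II luminogenic reagent for 30 min at room temperature before luminescence was read.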
(Quantitative high-throughput screening tests each substance at several concentrations.)

The nature of test [3]: qHTS assay to identify small molecule HDAC inhibitors - cell viability counter screen (AID 1259365). Further: series mostly up to about 92 µM; nearly all actives have a fitted effect of over 50% in size. The gist of the method:
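HCT-116 wild-type, overnight attachment; 2hr drug exposure, 37C; CellTiter-Glo luminescent ATP readout after 30min RT.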

Test [4] in a line: qHTS assay to identify small molecule agonists of the sonic hedgehog signaling (Shh) pathway - cell viability counter screen (AID 1259366). Further: nearly all actives have a fitted effect of over 50% in size. Further: potency means the concentration at half of the fitted maximal effect. In outline:
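Compounds in DMSO were pin-transferred onto 3T3 Gli1-Luc cells that had settled 4hr; plates then stood 24hr at 37C and 5% CO2. One hour before the end, CellTiter-Fluor was added and fluorescence recorded.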

Test [5] is described as follows: qHTS assay to identify small molecule antagonists of the sonic hedgehog signaling (Shh) pathway - cell viability counter screen (AID 1259367). Further: nearly all actives have a fitted effect of over 55% in size. Further: potency means the concentration at half of the fitted maximal effect. The gist of the method: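 Using CellTiter-Fluor, viability of Gli1-Luc reporter 3T3 cells is read by fluorescence in the wells used for the Shh luciferase assay. Treatment lasts 23 hr with conditioned medium, then reagent 1 hr at 37C.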

Test [6] is described as follows: qHTS assay to identify small molecule agonists of the sonic hedgehog signaling (Shh) pathway (AID 1259368; calls by dose curve; further: series mostly up to about 92 µM; nearly all actives have a fitted effect of over 15% in size). The gist of the method: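 NIH/3T3-derived 3T3Gli1-Luc cells carrying a stably integrated Gli1 response element–firefly luciferase reporter were plated, left 4 hr at 37 C, then given compounds in DMSO for 24 hr. Luminescence was read 30 min after adding luciferase reagent.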

Test [7] concerns the target Estrogen receptor beta (Homo sapiens) (UniProt Q92731). In words: qHTS assay to identify small molecule agonists of the estrogen receptor beta (ER-beta) signaling pathway (AID 1259377; active means well fitted activation curve with a large enough effect in the signal ratio in the repeat runs, not every such curve was filed as active; the % refers to the signal ratio). In outline: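 qHTS in ER-beta-UAS-bla HEK293T cells: 6 hr settling, then 16 hr compound at 37C, then LiveBLAzer substrate 2 h at RT before fluorescence reading.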
The nature of test [8]: qHTS assay to identify small molecule antagonists of the sonic hedgehog signaling (Shh) pathway (AID 1259369; calls by dose curve; further: nearly all actives have a fitted effect of over 45% in size; further: potency means the concentration at half of the fitted maximal effect). In outline:
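NIH/3T3-derived 3T3Gli1-Luc cells with stably integrated Gli1-Luc reporter were preincubated 4hr at 37 C, then given compounds in DMSO plus Shh conditioned medium and incubated 24hr. Firefly luciferase luminescence read after 30min reagent at room temperature.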

Test [9] concerns the target Estrogen receptor (Homo sapiens) (UniProt P03372). In words: qHTS assay to identify small molecule antagonists of the estrogen receptor alpha (ER-alpha) signaling pathway using the BG1 cell line in the presence of 0.1 nM 17-beta-estradiol (AID 1259244). Further: nearly all actives have a fitted effect of over 50% in size. In outline:
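VM7Luc4E2 cells (endogenous full-length ER-alpha, stable 4xERE-luciferase) were grown 5 days in phenol red-free medium with charcoal-stripped FBS, then exposed 22 h at 37C to compounds plus 0.1 nM (final) 17beta-estradiol; ONE-Glo luminescence read-out.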
On the % scale 0 is the no-effect control and ±100 the full control effect.

Estrogen receptor (Homo sapiens), sequence (P03372 whole entry, looked up): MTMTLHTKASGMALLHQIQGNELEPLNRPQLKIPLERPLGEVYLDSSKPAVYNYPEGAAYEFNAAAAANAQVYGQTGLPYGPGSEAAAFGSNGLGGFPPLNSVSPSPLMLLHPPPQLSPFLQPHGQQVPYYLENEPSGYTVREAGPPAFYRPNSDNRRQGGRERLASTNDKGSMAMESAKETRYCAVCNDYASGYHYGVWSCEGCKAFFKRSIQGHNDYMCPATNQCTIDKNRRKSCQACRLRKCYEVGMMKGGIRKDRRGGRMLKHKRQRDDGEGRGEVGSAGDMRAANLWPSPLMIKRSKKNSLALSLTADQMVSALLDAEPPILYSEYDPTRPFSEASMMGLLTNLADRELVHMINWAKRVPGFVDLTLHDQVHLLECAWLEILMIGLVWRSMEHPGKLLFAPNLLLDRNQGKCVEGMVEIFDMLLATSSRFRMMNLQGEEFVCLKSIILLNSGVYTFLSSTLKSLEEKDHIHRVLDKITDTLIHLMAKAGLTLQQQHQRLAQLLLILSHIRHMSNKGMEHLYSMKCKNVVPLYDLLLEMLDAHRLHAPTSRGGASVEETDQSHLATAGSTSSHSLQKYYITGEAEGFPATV
Estrogen receptor beta (Homo sapiens), sequence (Q92731 whole entry, looked up): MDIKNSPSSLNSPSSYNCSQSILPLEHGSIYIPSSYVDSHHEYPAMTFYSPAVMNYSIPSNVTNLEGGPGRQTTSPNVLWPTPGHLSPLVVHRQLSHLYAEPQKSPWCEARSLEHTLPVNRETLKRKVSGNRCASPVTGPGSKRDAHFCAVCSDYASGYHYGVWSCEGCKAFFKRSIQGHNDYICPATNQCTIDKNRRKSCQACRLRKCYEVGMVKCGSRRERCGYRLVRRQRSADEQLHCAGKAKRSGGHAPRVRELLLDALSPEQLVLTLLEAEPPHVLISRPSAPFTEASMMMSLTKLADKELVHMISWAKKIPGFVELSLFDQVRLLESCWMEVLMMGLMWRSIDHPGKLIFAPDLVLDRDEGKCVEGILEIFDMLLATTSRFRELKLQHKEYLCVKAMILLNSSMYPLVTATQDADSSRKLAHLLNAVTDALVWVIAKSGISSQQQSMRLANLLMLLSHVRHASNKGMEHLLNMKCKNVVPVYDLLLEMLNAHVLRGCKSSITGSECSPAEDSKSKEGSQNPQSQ

On to `O=S(=O)(c1ccc(Cl)cc1)c1ccc(Cl)cc1`, for which the Potency entry in [1], in test [2], in test [3], in [4], in [5] and in [6] was “inactive” throughout. Besides, the Potency result in test [7] was “inactive”.
Consider `CCCCCCCCCCCCCCCC[N+](C)(C)C`, for which the Potency result in test [1], in test [2], in test [3] and in test [6] was “inactive” in each case. Also, the Potency in test [4] is 54.5 µM (active) and inactive; in test [5], 61.1 µM (active) and inactive; in test [8], 3.72 µM (active) and 969 nM (active) and 298 nM (active).
With `CCCCCCCCc1ccc(O)cc1`, the Potency entry in test [1], in test [2], in test [5] and in test [6] was “inactive” throughout.
Take `CC1CCC(C(C)C)C(OC(=O)c2ccccc2N)C1` (stereo not drawn): the Potency result in test [1], in [2], in test [5] and in test [6] was “inactive” throughout. Besides, the Potency in test [8] is 26.9 µM (active).
Consider `CCCCCCCCCCCCCCCC[n+]1ccccc1`, for which the Potency result in test [2], in test [3] and in test [6] was “inactive” throughout. Besides, the Potency is 60.3 µM (active) [middle of 4 runs] in [4]; 50.8 µM (active) and 61.1 µM (active) and 60.3 µM (active) in [5]; 508 nM (active) and 30.6 nM (active) and 21.4 nM (active) in test [8].
As for `O=[N+]([O-])c1c2ccccc2cc2ccccc12`, the Potency entry in test [9] and in test [6] was “inactive” in each case. Besides, the Potency in [8] is 67.8 µM (active).
Consider `Nc1ccc(Sc2ccc(N)cc2)cc1`, for which the Potency result in test [1], in test [2], in test [3], in [4], in [5] and in test [6] was “inactive” throughout.
As for `O=c1ssc(Cl)c1Cl`, the Potency entry in test [9], in test [3] and in [6] was “inactive” in each case. In addition, the Potency in [4] was 30.6 µM (active).
Regarding `Clc1ccc(CO/N=C(\Cn2ccnc2)c2ccc(Cl)cc2Cl)c(Cl)c1`, the Potency entry in test [1], in test [2], in [3] and in test [6] was “inactive” throughout. Besides, the Potency in test [8] is 4.73 µM (active).
With `CN(C)C(=S)S`, the Potency result in test [2], in [3] and in test [6] was “inactive” in each case. The Potency was 12.4 µM (active) and 6.07 µM (active) and 4.86 µM (active) in test [4]; 7 µM (active) and 4.82 µM (active) and 54.5 µM (active) in test [5]; 4.95 µM (active) and 962 nM (active) and 3.44 µM (active) in test [8].
For `c1ccc2c(c1)OCC(C1=NCCN1)O2` (stereo not drawn), the Potency result in test [1], in [3], in test [6] and in test [7] was “inactive” in each case. Besides, the Potency in [5] is 2.11 µM (active); in test [8], 0.376 µM (active).
As to `O=c1oc2ccccc2c(O)c1Cc1c(O)c2ccccc2oc1=O`, the Potency entry in [1], in [2], in test [3], in [4], in test [5] and in [6] was “inactive” throughout. The Potency entry in test [8] was “inactive”.
Consider `CC(C)[C@H](C(=O)O[C@H](C#N)c1cccc(Oc2ccccc2)c1)c1ccc(Cl)cc1`, for which the Potency entry in test [2], in [3], in test [4], in [5] and in test [6] was “inactive” in each case.
With `CC(C)Oc1cccc(NC(=O)c2ccccc2C(F)(F)F)c1`, the Potency result in test [1], in test [2], in test [4], in test [6] and in test [7] was “inactive” each time. Besides, the Potency in test [8] was 2.17 µM (active).
Regarding `CC(=O)[O-].[Tl+]`, the Potency result in test [2], in test [3], in [4], in [5] and in test [6] was “inactive” each time.
Consider `CC(C)CC(C)(c1ccc(O)cc1)c1ccc(O)cc1`, for which the Potency result in test [2], in test [3] and in [6] was “inactive” in each case. In addition, the Potency was 54.6 µM (active) in test [4], 61.3 µM (active) in test [5] and 27.4 µM (active) in [8].
Turning to `C=CCOC(N)=O`, the Potency result in test [2], in test [3], in test [4], in test [5], in test [6] and in test [8] was “inactive” in each case.
Turning to `COc1cc(N)c(Cl)cc1C(=O)NC1CN2CCC1CC2` (stereo not drawn), the Potency result in [1], in [2], in test [3], in test [4], in test [5] and in test [6] was “inactive” in each case. The Potency result in [8] and in test [7] was “inactive” in each case.
As for `NNC(=O)c1ccccc1`, the Potency entry in [9], in test [3], in [4], in [6] and in test [7] was “inactive” each time. The Potency in test [5] was 39.6 µM (active); in test [8], 31.5 µM (active).
For the compound `CCCN(CCC)c1c([N+](=O)[O-])cc(S(N)(=O)=O)cc1[N+](=O)[O-]`, the Potency entry in [1], in test [2] and in test [6] was “inactive” throughout. Further, the Potency in [4] is 54.5 µM (active); in [5], 24.3 µM (active); in test [8], 4.86 µM (active).
Regarding `Clc1ccc(CSC(Cn2ccnc2)c2ccc(Cl)cc2Cl)cc1` (stereo not drawn), the Potency result in [1], in test [2], in [6] and in [8] was “inactive” each time. The Potency in [5] is 26.6 µM (active).
With `Clc1ccc(C(c2ccc(Cl)cc2)C(Cl)(Cl)Cl)cc1`, the Potency result in [1], in test [2], in test [3], in test [5], in [6] and in test [7] was “inactive” throughout. Further, the Potency was 48.9 µM (active) and inactive in test [4]; 27.5 µM (active) and inactive in test [8].
As for `Cn1cc(C2=C(c3cn(C4CCN(Cc5ccccn5)CC4)c4ccccc34)C(=O)NC2=O)c2ccccc21`, in test [1], the Potency was 1.78 µM (active). Moreover, the Potency result in test [2], in test [4], in [5] and in test [6] was “inactive” throughout.
With `CC(=O)[O-].CC(=O)[O-].O.O.[Cd+2]`, the Potency entry in test [2], in test [3] and in test [6] was “inactive” throughout. Moreover, the Potency was 3.8 µM (active) in [4], 8.51 µM (active) in test [5] and 1.07 µM (active) in test [8].
Turning to `c1ccc(Nc2ccc3ccccc3c2)cc1`, the Potency entry in test [9], in [3], in test [4], in test [5], in [6] and in test [8] was “inactive” throughout. Moreover, the Potency result in test [7] was “inactive”.
For `Clc1ccc(COC(Cn2ccnc2)c2ccc(Cl)cc2Cl)cc1` (stereo not drawn), the Potency result in test [1], in [2], in test [3], in test [6] and in test [7] was “inactive” throughout. Besides, the Potency in test [4] is 36 µM (active) and 27.2 µM (active); in test [5] it was 45.3 µM (active) and 27.2 µM (active) and inactive; in [8] it was 11.4 µM (active).
`Clc1ccc(CCC(Cn2ccnc2)Sc2c(Cl)cccc2Cl)cc1` (stereo not drawn): the Potency result in test [1], in test [2], in test [3], in [4], in test [5] and in test [6] was “inactive” throughout. Further, the Potency in [8] was 2.98 µM (active).
Turning to `Nc1ccccc1C(=O)OC/C=C/c1ccccc1`, the Potency result in test [9], in test [3], in test [4], in test [5], in test [8] and in test [7] was “inactive” throughout.
With `O=c1[nH]c2ccccc2n1CCCN1CCC(n2c(=O)[nH]c3cc(Cl)ccc32)CC1`, the Potency entry in test [1], in [2], in test [3], in test [6] and in test [7] was “inactive” each time. For the same compound, the Potency in test [8] is 4.22 µM (active).
